Reference: PubChem BioAssay (NCATS)
Results filed as inconclusive are left out. Entries that show only a call come without a potency. A number with no mark means an inactive call. Active and inactive are the calls of the source. Calls follow the shape of the dose curve; as a rule, active = well fitted curve in the direction sought with a large enough effect; inconclusive = small, poorly fitted or top-dose-only effect, or another doubt; inactive = no such curve, though single readings can be large; an effect the other way counts as inactive or inconclusive.

test: P-glycoprotein substrates identified in KB-3-1 adenocarcinoma cell line, qHTS therapeutic library screen (AID 1346986); conditions: KB-3-1 parental cells viability, CellTiter-Glo, 72 h; series mostly up to 44.5 µM; activity change, negative = cytotoxicity: at the top concentration; also: nearly all actives have a fitted effect of over 60% in size;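 also: potency is for cytotoxicity meaning loss of cell viability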
Summary of the method: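 In 1536-well format, 500 cells/well received pinned compound titrations and were incubated 72 h, 5% CO2. Viability was read by CellTiter-Glo; cytotoxic if AC50 < 10 uM and efficacy >50%.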
Potency is read from the fitted curve at half-maximal effect.

Compound | outcome | Potency | activity change, negative = cytotoxicity [%]
C=C1C(=O)O[C@@H]2[C@H]1CC[C@H](C)[C@]1(CCC(=O)O1)C2(C)O (some centres undefined) | inactive |  | 
CN1CCc2cc3c(cc2C(=O)Cc2cc4c(cc2C1)OCO4)OCO3 | inactive |  | 
COc1cc2ncnc(Nc3cccc(I)c3)c2cc1OC |  | 6.51 µM (active) | 
Cc1cc2c(F)c(Oc3ncnn4cc(OCC(C)OC(=O)C(C)N)c(C)c34)ccc2[nH]1 (centres undefined) |  | 16.4 µM (active) | 
C#Cc1cccc(Nc2nc3cc(C(=O)O)ccc3c3cncnc23)c1 |  | 5.8 µM (active) | 
Cn1sc(=O)n(Cc2ccccc2)c1=O |  | 7.31 µM (active) | 
N#Cc1ccc2ncnc(NCCc3ccccc3)c2c1 |  | 16.4 µM (active) | 
CC1(C)CN(C(=O)c2ccc(-c3cccc4nc(NC(=O)C5CC5)nn34)cc2)C1 | inactive |  | 
COc1ccc(-c2c(C)nn3c(NCCN4CCOCC4)cc(C)nc23)cc1OC | inactive |  | 
C=CC(=O)Nc1cccc(Nc2nc(Nc3ccc(NC4CN(CCF)C4)cc3OC)ncc2C(F)(F)F)c1 |  | 10.3 µM (active) | 
COCCCNC(=O)c1ccc(Cn2c(=O)c3ccccc3n(Cc3ccc(C(C)C)cc3)c2=O)cc1 | inactive |  | 
O=C([C@@H](Cc1cccc(C(F)(F)F)c1)NS(=O)(=O)c1cc(F)c2c(c1)CCNC2)N1CCCC1 | inactive |  | 
CC(=O)O[C@@H]1CC2C(/C=C(\C)C(=O)[C@@]3(O)C[C@@H](C)[C@H](OC(=O)c4ccccc4)C3/C=C/1C)C2(C)C (some centres undefined) | inactive [at 17.4 µM] |  | 
NC(=O)c1nc(Nc2ccccc2)sc1NC(=O)C1CCCCC1 | inactive |  | 
CC1=C(c2ccc(NC(=O)c3c(F)cccc3F)cc2)CN(c2nccs2)CC1 | inactive |  | 
C=C1C(=O)O[C@@H]2C[C@H](C)[C@@H]3CC(=O)[C@H](O)[C@@]3(C)C[C@H]12 | inactive |  | 
CCN(Cc1ccccc1)C(=O)Cn1c(=O)n(C)c2cnc(-c3ccccc3)nc21 | inactive |  | 
Cc1cccc(N2CCN(C(=O)c3cc(S(=O)(=O)N(C)C)ccc3N3CCCC3)CC2)c1C | inactive |  | 
Cn1ncnc1[C@@H]1c2n[nH]c(=O)c3cc(F)cc(c23)N[C@H]1c1ccc(F)cc1 | inactive |  | 

Compound | outcome | Potency | activity change, negative = cytotoxicity [%]
Cc1nc(NC(=O)N2CCC[C@H]2C(N)=O)sc1-c1ccnc(C(C)(C)C(F)(F)F)c1 |  | 11.6 µM (active) | 
CC(C)S(=O)(=O)c1ccc2nccc(Nc3ccc4scnc4c3)c2c1 | inactive |  | 
Cn1cc(C2=C(c3coc4ccccc34)C(=O)NC2=O)c2cc(Br)ccc21 | inactive |  | 
CC(C)(F)CC(NC(c1ccc(-c2ccc(S(C)(=O)=O)cc2)cc1)C(F)(F)F)C(=O)NC1(C#N)CC1 (centres undefined) | inactive |  | 
COc1c(C)cc(NC(=O)c2nn(Cc3ccc(F)cc3)c3c2CN(C(=O)c2ccc[nH]2)C[C@]3(C)C(N)=O)cc1C | inactive [at 9.29 µM] |  | 
CC(=O)c1c(C)cc2cccc(O)c2c1O[C@@H]1O[C@H](CO)[C@@H](O)[C@H](O)[C@H]1O | inactive |  | 
Fc1ccc(-c2nc(-c3ccccc3F)[nH]c2-c2ccncc2)cc1 | inactive |  | 
C=C1C(=O)O[C@@H]2/C=C(\CO)CC/C=C(/C=O)C[C@H](O)[C@@H]12 | inactive |  | 
C=CC(=O)N1CCC(Oc2cc3c(Nc4ccc(Cl)c(Cl)c4F)ncnc3cc2OC)CC1 |  | 13 µM (active) | 
Cc1nc(NC(=O)N2CCCC2C(N)=O)sc1-c1ccnc(C(C)(C)C(F)(F)F)c1 (centres undefined) |  | 23.1 µM (active) | 
COc1cc2ncnc(Oc3ccc(CC(=O)Nc4cnn(C(C)C)c4)cc3)c2cc1OC |  |  | -1.91
C=C1C(=O)O[C@@H]2C[C@@]3(C)C[C@@H](O)C[C@H](C)C3=C[C@H]12 | inactive |  | 
CC(C)(C)Sc1c(CC(C)(C)C(=O)O)n(Cc2ccc(Cl)cc2)c2ccc(OCc3ccc4ccccc4n3)cc12 | inactive |  | 
COc1cc(OC)c2c(=O)[nH]c(-c3cc(C)c(OCCO)c(C)c3)nc2c1 | inactive |  | 
C/C(=N\N=C(N)N)c1cc(NC(=O)CCCCCCCCC(=O)Nc2cc(/C(C)=N/N=C(N)N)cc(/C(C)=N/N=C(N)N)c2)cc(/C(C)=N/N=C(N)N)c1 |  | 14.6 µM (active) | 
COC1C(OC(=O)/C=C/C=C/C=C/C=C/C(=O)O)CCC2(CO2)C1C1(C)OC1CC=C(C)C (centres undefined) | inactive [at 17.4 µM] |  | 
O=C(CSc1nc2ccccc2c(=O)n1-c1ccccc1)Nc1ccc2c(c1)CCC2 | inactive |  | 
COC(CCc1ccc(O)cc1)CC(=O)CCc1ccc(O)cc1 (centres undefined) | inactive |  | 
CC1(C)CCCC2(C)C1C(OC(=O)/C=C/C=C/C=O)C=C1COC(=O)C12O (centres undefined) | inactive [at 17.4 µM] |  | 

test: P-glycoprotein substrates identified in KB-8-5-11 adenocarcinoma cell line, qHTS therapeutic library screen (AID 1346987); conditions: KB-8-5-11 (P-gp overexpressing) viability, CellTiter-Glo, 72 h; series mostly up to 44.5 µM; activity change, negative = cytotoxicity: at the top concentration; also: nearly all actives have a fitted effect of over 65% in size
Summary of the method: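 Luminescence from CellTiter-Glo, read 5 min after addition, quantified survival of KB-8-5-11 (P-gp-overexpressing) cells exposed to compounds for 72 h. AC50 was derived from concentration-response curves.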

Compound | activity change, negative = cytotoxicity [%] | Potency
COCCCNC(=O)c1ccc(Cn2c(=O)c3ccccc3n(Cc3ccc(C(C)C)cc3)c2=O)cc1 | -11.7 | 
O=C([C@@H](Cc1cccc(C(F)(F)F)c1)NS(=O)(=O)c1cc(F)c2c(c1)CCNC2)N1CCCC1 | -18.2 | 
Cc1cccc(N2CCN(C(=O)c3cc(S(=O)(=O)N(C)C)ccc3N3CCCC3)CC2)c1C | 1.87 | 
Cn1ncnc1[C@@H]1c2n[nH]c(=O)c3cc(F)cc(c23)N[C@H]1c1ccc(F)cc1 | -2.45 | 
Fc1ccc(-c2nc(-c3ccccc3F)[nH]c2-c2ccncc2)cc1 | -3.18 | 
C=CC(=O)N1CCC(Oc2cc3c(Nc4ccc(Cl)c(Cl)c4F)ncnc3cc2OC)CC1 |  | 11.6 µM (active)
